The campaign covered roughly 310,000 compounds. About 14,000 (4.5%) showed an effect of 50% or more. Effects have a minus sign here. Only a selection was taken, and strong results are over-represented in it overall.
Target: human ether-à-go-go-related gene (hERG) potassium channel (human, UniProt Q12809)
Assay: primary screen, population patch clamp on CHO cells stably expressing hERG; higher = less effect of the substance
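Further: peak tail current of the secondary pulse compared with the same well before compound.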

human ether-à-go-go-related gene (hERG) potassium channel, sequence (Q12809 whole entry, looked up): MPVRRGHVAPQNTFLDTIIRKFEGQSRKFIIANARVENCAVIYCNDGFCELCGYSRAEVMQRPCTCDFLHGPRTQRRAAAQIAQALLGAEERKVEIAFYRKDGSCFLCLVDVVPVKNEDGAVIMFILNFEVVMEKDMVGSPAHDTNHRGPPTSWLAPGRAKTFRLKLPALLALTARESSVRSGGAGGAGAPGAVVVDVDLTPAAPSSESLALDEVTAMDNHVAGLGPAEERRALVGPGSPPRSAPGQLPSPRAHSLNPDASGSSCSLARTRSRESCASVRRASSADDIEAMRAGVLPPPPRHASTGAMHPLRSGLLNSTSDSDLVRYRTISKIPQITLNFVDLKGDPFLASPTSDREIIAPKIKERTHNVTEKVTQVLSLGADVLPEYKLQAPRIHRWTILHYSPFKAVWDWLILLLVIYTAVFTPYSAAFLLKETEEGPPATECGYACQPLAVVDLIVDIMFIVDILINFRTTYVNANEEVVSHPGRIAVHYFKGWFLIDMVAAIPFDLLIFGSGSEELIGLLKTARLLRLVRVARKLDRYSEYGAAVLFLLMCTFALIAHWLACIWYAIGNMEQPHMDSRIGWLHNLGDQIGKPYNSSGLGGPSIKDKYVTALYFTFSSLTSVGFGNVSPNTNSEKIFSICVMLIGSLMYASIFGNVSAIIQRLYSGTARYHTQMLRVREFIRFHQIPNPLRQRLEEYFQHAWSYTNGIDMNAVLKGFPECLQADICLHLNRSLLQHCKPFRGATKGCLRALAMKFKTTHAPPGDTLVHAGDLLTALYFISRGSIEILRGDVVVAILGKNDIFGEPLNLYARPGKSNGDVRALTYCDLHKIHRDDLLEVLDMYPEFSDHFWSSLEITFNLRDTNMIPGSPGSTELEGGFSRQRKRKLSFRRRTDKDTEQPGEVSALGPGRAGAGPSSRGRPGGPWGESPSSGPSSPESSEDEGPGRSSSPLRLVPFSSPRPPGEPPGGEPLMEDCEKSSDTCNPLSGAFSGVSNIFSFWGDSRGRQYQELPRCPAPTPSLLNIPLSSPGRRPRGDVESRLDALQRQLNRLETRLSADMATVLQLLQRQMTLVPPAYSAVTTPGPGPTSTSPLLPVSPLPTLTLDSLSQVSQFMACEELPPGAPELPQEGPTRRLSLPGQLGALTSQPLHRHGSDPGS

Q: For `Cc1nnc(SCC(=O)Nc2ccc3c(c2)OCCO3)s1`, which “hERG current change (%, negative = inhibition) at 10uM” value is on record?
A: 16.9%

Q: `C=CCNC(=O)c1ccc(N(Cc2ccc(Cl)cc2)S(C)(=O)=O)cc1` was tested. Which “hERG current change (%, negative = inhibition) at 10uM” value did it give?
A: -33.5%

Q: For `COc1cccc(CNC(=O)CCC2CCCN(C(=O)c3cc4ccccc4o3)C2)c1` (stereo not shown), which “hERG current change (%, negative = inhibition) at 10uM” value is on record?
A: -47.7%

Q: For `Cc1c(C)n2c3c(cccc13)CC2`, which “hERG current change (%, negative = inhibition) at 10uM” value is on record?
A: -0.781%

Q: With `COc1ccc(N2CCN(Cc3cc(=O)oc4cc(C)c(Cl)cc34)CC2)cc1` as the compound, how does the “hERG current change (%, negative = inhibition) at 10uM” value read?
A: 8.44%

Q: `CCOc1ccc(C2c3cc(OC)c(OC)cc3CC(=O)N2c2ccccc2)cc1` (stereo not shown) was tested. Which “hERG current change (%, negative = inhibition) at 10uM” value did it give?
A: -26.5%

Q: `C=CCN(CC=C)c1nc2ccccc2nc1C(C#N)C(=O)OCCOC` (stereo not shown) was tested. Which “hERG current change (%, negative = inhibition) at 10uM” value did it give?
A: -29.8%

Q: `CCOC(=O)C(C(=O)OCC)C(=O)c1cc(OC)c(OC)c(OC)c1` was tested. Which “hERG current change (%, negative = inhibition) at 10uM” value did it give?
A: -16.4%

Q: `CCOC(=O)C1=C(O)CSC1=Nc1ccc(C)cc1` was tested. Which “hERG current change (%, negative = inhibition) at 10uM” value did it give?
A: -4.86%

Q: For `CCc1ccc(NC(=O)COC(=O)CCCC2=NS(=O)(=O)c3ccccc3N2)cc1`, which “hERG current change (%, negative = inhibition) at 10uM” value is on record?
A: -1.3%

Q: With `CC(C)C[C@H]1CN=C(Nc2ccccc2)N1CCC(C)c1ccccc1` (stereo partly shown) as the compound, how does the “hERG current change (%, negative = inhibition) at 10uM” value read?
A: -67%

Q: `COc1ccc(C2(c3ccc(OC)cc3)NC(=O)N(CC(=O)NC3(C#N)CCCCC3)C2=O)cc1` was tested. Which “hERG current change (%, negative = inhibition) at 10uM” value did it give?
A: -42.4%

Q: With `Cn1c(CCN2CCCCC2)nc2cc(NC(=O)COc3ccc([N+](=O)[O-])cc3)ccc21` as the compound, how does the “hERG current change (%, negative = inhibition) at 10uM” value read?
A: -63.1%

Q: Which “hERG current change (%, negative = inhibition) at 10uM” value does the source give for `CCOc1ccc(NC(=O)c2ccc(Br)o2)c([N+](=O)[O-])c1` here?
A: 5.5%

Q: `Cc1ccc(CSCC(=O)N/N=C/c2cccc(OC3CSC3)c2)cc1` was tested. Which “hERG current change (%, negative = inhibition) at 10uM” value did it give?
A: 11.4%

Q: How did the “hERG current change (%, negative = inhibition) at 10uM” value turn out when `COc1cc(CC(=O)N2CCC(n3nccc3NC(=O)C3CC3)CC2)cc(OC)c1OC` was run?
A: 12.8%

Q: With `CC(C)N1CCc2c(sc(NC(=O)CCS(=O)(=O)c3ccccc3)c2C(N)=O)C1.Cl` as the compound, how does the “hERG current change (%, negative = inhibition) at 10uM” value read?
A: -26%

Q: `COc1ccc(-c2nc3cccc(C)n3c2NCc2ccco2)cc1OC` was tested. Which “hERG current change (%, negative = inhibition) at 10uM” value did it give?
A: -42.2%

Q: Which “hERG current change (%, negative = inhibition) at 10uM” value does the source give for `O=C(c1ccccc1)c1ccc2c(c1)OCCOCCOCCOCCO2` here?
A: -65%

Q: Which “hERG current change (%, negative = inhibition) at 10uM” value does the source give for `CNc1cc(C)c(C#N)c2nc3ccccc3n12` here?
A: -8.75%

Q: `COc1cc(OC)c(/C=N/n2c(C3CCCCC3)n[nH]c2=S)c(OC)c1` was tested. Which “hERG current change (%, negative = inhibition) at 10uM” value did it give?
A: 22.6%

Q: For `CCOC(=O)c1cnc2c(C(=O)OC)cccc2c1NCCN1CCOCC1`, which “hERG current change (%, negative = inhibition) at 10uM” value is on record?
A: -70%

Q: How did the “hERG current change (%, negative = inhibition) at 10uM” value turn out when `CCc1ccc(NC(=O)c2sc3nc(C)nc(N4CCN(c5ccccn5)CC4)c3c2C)cc1` was run?
A: 5.47%

Q: With `Cc1ccc2nc(-c3ccc(NC(=O)CCS(=O)(=O)c4ccccc4)cc3)sc2c1` as the compound, how does the “hERG current change (%, negative = inhibition) at 10uM” value read?
A: 2.03%

Q: How did the “hERG current change (%, negative = inhibition) at 10uM” value turn out when `CCOC(=O)CSc1nc(C)cc(C)n1` was run?
A: 7.29%

Reference: PMC4336329 (PLoS ONE, 2015)
